Active and inactive are the calls of the source.
Tests used:
[1] = E. coli DRC41 culture turbidity changes, primary screen, E. coli filamentation inducer project, strain DRC41, OD650, 48 h (AID 1152);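 also: E. coli MC1000 strain DRC41 lacking acrAB efflux pump and sulA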; conditions: E. coli DRC41 (acrAB sulA), higher = more signal, called active from +8 up or from −8 down
[2] = small-molecule binders of probe aLefty1, primary screen, biochemical, small-molecule microarray, 635/667 nm fluorescence (AID 1153); conditions: higher = more signal;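 also: score merges spot fluorescence with signal-to-noise ratio from the scanned slide images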
[3] = PSAC antagonists in infected red cells, primary screen, cell-based, P. falciparum Indochina, OD700, 1 h (AID 1154); conditions: P. falciparum Indochina infected RBC osmotic lysis, higher = more signal, called active from +8 up or from −8 down
[4] = PSAC antagonists in infected red cells, primary screen, cell-based, P. falciparum Indochina, OD700, 2 h (AID 1155);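 also: lysis reports solute entry through the parasite surface anion channel PSAC; channel blockers reduce lysis of infected cells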; conditions: P. falciparum Indochina infected erythrocytes, osmotic lysis OD700; higher = more signal, called active from +8 up or from −8 down
[5] = osmotic lysis modulators in infected erythrocytes, primary screen, PSAC antagonist project, cell-based, P. falciparum Indochina, OD700, 3 h (AID 1156); conditions: higher = more signal, called active from +8 up or from −8 down
[6] = PSAC antagonists in infected red cells, primary screen, cell-based, P. falciparum Indochina, OD700, 18 h (AID 1157); conditions: P. falciparum Indochina infected erythrocytes, osmotic lysis OD700, 18 h; higher = more signal, called active from +8 up or from −8 down
[7] = modulators of S6 phosphorylation in cells, primary screen, cell-based, A549, cytoblot, luminescence, serum-stimulated (AID 1158); conditions: A549 phospho-S6 cytoblot, 5 h, higher = more signal;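 also: serum-stimulated A549 lung adenocarcinoma cells; signal is phosphorylated S6 detected by cytoblot immunostaining with HRP secondary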
[8] = biological target: NADPH oxidase 2 (Homo sapiens) (UniProt P04839); assay: NOX2-dependent H2O2 signal modulators, primary screen, NOX inhibitor project, cell-based, HEK293-NOX2, PMA-stimulated, Amplex Red fluorescence (AID 1159); conditions: 45 min, higher = more signal, called active from +8 up or from −8 down; also: test concentration not given here
[9] = biological target: NADPH oxidase 4 (Homo sapiens) (UniProt Q9NPH5); assay: NOX4-dependent H2O2 signal modulators, primary screen, NOX inhibitor project, cell-based, HEK293-NOX4, tetracycline-induced, Amplex Red fluorescence (AID 1160); conditions: 45 min, higher = more signal, called active from +8 up or from −8 down
[10] = biological target: NADPH oxidase 5 (Homo sapiens) (UniProt Q96PH1); assay: NOX5-dependent H2O2 signal modulators, primary screen, NOX inhibitor project, cell-based, HEK293-NOX5, Amplex Red fluorescence (AID 1161); conditions: HEK293-NOX5, ionomycin, 45 min, higher = more signal
Sequence of NADPH oxidase 5 (Homo sapiens) (Q96PH1 whole entry, looked up): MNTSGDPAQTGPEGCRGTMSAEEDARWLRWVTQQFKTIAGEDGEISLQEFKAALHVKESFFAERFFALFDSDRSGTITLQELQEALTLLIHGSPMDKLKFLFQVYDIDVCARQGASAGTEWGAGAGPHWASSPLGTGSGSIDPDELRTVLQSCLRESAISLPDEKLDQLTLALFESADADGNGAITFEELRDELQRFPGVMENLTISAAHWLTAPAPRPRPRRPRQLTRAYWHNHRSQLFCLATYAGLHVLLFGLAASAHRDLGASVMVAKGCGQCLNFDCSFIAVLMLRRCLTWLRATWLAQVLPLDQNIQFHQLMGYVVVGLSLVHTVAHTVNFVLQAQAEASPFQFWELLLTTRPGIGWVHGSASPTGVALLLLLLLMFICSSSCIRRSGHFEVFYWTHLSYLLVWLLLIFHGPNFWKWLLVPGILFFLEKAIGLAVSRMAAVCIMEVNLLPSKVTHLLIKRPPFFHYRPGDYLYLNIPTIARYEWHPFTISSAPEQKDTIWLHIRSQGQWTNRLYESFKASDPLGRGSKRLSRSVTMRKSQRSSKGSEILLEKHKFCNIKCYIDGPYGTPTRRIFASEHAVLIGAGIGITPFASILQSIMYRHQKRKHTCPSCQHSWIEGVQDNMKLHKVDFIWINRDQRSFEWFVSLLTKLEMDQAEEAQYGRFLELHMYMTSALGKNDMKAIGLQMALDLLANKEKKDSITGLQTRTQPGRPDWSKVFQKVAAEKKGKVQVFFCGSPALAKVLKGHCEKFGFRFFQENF

Sequence of NADPH oxidase 2 (Homo sapiens) (P04839 whole entry, looked up): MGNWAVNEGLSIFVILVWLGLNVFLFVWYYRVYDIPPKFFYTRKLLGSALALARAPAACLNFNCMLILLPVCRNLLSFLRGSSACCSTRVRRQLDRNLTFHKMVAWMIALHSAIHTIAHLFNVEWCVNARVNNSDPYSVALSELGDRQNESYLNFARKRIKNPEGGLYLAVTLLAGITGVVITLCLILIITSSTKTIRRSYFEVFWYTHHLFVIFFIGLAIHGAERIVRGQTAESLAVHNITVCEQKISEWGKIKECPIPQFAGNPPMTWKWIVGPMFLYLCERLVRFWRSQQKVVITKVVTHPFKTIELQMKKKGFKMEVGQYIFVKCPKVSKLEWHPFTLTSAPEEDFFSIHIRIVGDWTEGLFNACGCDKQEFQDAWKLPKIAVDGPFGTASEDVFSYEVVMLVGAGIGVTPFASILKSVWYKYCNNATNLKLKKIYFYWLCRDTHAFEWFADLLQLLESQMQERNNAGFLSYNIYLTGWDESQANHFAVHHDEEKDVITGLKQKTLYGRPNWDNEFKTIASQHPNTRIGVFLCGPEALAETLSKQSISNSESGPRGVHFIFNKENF
Sequence of NADPH oxidase 4 (Homo sapiens) (Q9NPH5 whole entry, looked up): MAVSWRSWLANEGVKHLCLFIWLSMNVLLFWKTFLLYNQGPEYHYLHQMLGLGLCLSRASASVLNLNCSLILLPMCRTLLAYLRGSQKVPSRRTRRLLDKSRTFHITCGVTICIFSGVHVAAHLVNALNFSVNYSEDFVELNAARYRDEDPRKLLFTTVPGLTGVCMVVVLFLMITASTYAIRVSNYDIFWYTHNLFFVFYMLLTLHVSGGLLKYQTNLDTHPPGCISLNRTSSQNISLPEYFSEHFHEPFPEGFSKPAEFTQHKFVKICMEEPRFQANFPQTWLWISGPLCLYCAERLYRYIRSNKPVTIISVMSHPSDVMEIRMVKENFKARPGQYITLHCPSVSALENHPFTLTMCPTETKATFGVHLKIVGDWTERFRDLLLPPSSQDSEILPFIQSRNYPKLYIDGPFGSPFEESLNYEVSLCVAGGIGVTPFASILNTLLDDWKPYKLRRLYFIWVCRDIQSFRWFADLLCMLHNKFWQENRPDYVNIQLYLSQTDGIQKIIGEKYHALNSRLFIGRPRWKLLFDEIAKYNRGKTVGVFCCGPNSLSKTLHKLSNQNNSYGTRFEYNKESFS

Row | Structure (SMILES) | z-score [1] | composite z-score [2] | z-score [3] | z-score [4] | z-score [5] | z-score [6] | z-score [7] | z-score [8] | z-score [9] | z-score [10]
1 | COc1ccc([Si](C)(C)[C@H]2[C@H](CC(=O)N3Cc4ccccc4C[C@H]3CO)O[C@@]3(C(=O)N(Cc4cccc(N5CCOC5=O)c4)c4ccccc43)[C@@H]2C)cc1 | 0.666 (inactive) | -0.012 | 4.02 (inactive) | 1.09 (inactive) | 0.739 (inactive) | 0.771 (inactive) | 2.73 | -1.14 (inactive) | 0.916 (inactive) | -1.09
2 | CCCCCCc1nc(C2CC2)c(C)c2c1[Si](C(C)C)(C(C)C)OC2 | 2.16 (inactive) | -0.196 | 2.89 (inactive) | 0.176 (inactive) | -0.162 (inactive) | 0.0166 (inactive) | 3.38 | -0.579 (inactive) | -0.404 (inactive) | -1.38
3 | CCC1=C2CN(Cc3ccccc3Br)[C@@H]([C@@H](O)Cc3ccccc3)C2C=CCC1 (stereo not given in full) | 0.625 (inactive) | -0.101 | 4.02 (inactive) | -0.96 (inactive) | -0.115 (inactive) | -1.8 (inactive) | 1.56 | -0.306 (inactive) | -4.86 (inactive) | -4.65
4 | CCC(=O)[C@]12O[C@@]3([C@@H]4C(=O)OCC[C@@H]41)N(Cc1ccccc1)C(C)=C(C(=O)OC)[C@@H](c1ccccc1)N3C2=O | 0.57 (inactive) | -0.243 | 0.34 (inactive) | -1.22 (inactive) | 0.573 (inactive) | -1.74 (inactive) | 0.21 | 1.2 (inactive) | 0.785 (inactive) | 0.538
5 | C=CCNC(=O)[C@H]1[C@@H]2C(=O)O[C@@H](c3ccccc3)[C@@H](c3ccccc3)N2[C@@H](c2ccccc2OCCO)[C@]12C(=O)N(C(=O)OCCOC)c1ccc(C#CCC(C(=O)OC)C(=O)OC)cc12 | 2.88 (inactive) | 0.042 | 2.93 (inactive) | -0.183 (inactive) | 0.824 (inactive) | -2.13 (inactive) | 2.23 | 0.819 (inactive) | 0.0202 (inactive) | 0.521
6 | O=C1c2ccccc2[C@](Cc2ccccc2I)(C(=O)NCc2ccccc2)[C@H](c2ccc(CO)cc2)N1Cc1ccccc1C(F)(F)F | 1.73 (inactive) | -0.103 | 1.62 (inactive) | -0.664 (inactive) | -0.345 (inactive) | -1.24 (inactive) | 0.524 | 0.617 (inactive) | -0.738 (inactive) | 2.32
7 | C=CC[C@]1(C(N)=O)N=C(c2ccc(OCCCO)cc2)O[C@H]1c1ccccc1CN=[N+]=[N-] | 2.19 (inactive) | -0.007 | 23.9 (active) | 6.58 (inactive) | -0.294 (inactive) | 0.837 (inactive) | 1.73 | -2.02 (inactive) | -0.202 (inactive) | 0.568
8 | C=CC[C@@]1(C(=O)NCC(O)CO)N=C(c2ccc(OCCCO)cc2)O[C@@H]1c1ccccc1CN=[N+]=[N-] (stereo not given in full) | 1.39 (inactive) | 0.129 | 24.9 (active) | 9.51 (active) | 1.99 (inactive) | 1.25 (inactive) | 0.281 | -0.424 (inactive) | 0.495 (inactive) | -0.927
9 | Cc1ccc(S[C@]2(C(=O)NC(C)C)CC(=O)N(C3Cc4ccccc4C3)[C@@H]2c2ccc(CO)cc2)cc1 | -0.415 (inactive) | -0.357 | 2.26 (inactive) | -0.862 (inactive) | 1.04 (inactive) | -1.88 (inactive) | 1.95 | 0.0257 (inactive) | -0.029 (inactive) | -0.927
10 | COc1ccc(-c2ccccc2[C@@H]2N[C@H](C(=O)O)CC[C@H]2C)cc1 | 0.522 (inactive) | -0.147 | 0.908 (inactive) | 0.443 (inactive) | 1.42 (inactive) | -0.0201 (inactive) | 0.305 | 0.653 (inactive) | -1.28 (inactive) | -0.431
11 | Cc1ccc(N2C(=O)c3ccccc3[C@](C)(C(=O)O)[C@@H]2c2ccc(CO)cc2)nc1 | 1.47 (inactive) | -0.147 | 0.703 (inactive) | -0.228 (inactive) | -0.0241 (inactive) | -0.211 (inactive) | 0.283 | 0.775 (inactive) | -0.975 (inactive) | -0.457
12 | CCOC(=O)C[C@H]1[C@H](OC(=O)Cc2ccc3c(c2)OCO3)[C@@H](NC(=O)CC(C)C)c2cc(OCCCO)ccc2N1C(=O)c1ccccc1 | 2.39 (inactive) | 0.0698 | 0.4 (inactive) | -1.02 (inactive) | -0.462 (inactive) | -1.5 (inactive) | 0.622 | 0.337 (inactive) | 0.52 (inactive) | 0.47
13 | CC(C)NC(=O)[C@@]1(Cc2ccccc2I)c2ccccc2C(=O)N(C2CCCCC2)[C@H]1c1ccc(CO)cc1 | 0.151 (inactive) | 0.149 | 7.99 (inactive) | 1.13 (inactive) | 3.67 (inactive) | 1.28 (inactive) | 0.274 | 0.988 (inactive) | -1.77 (inactive) | -1.42
14 | CCCNC(=O)[C@@H]1c2ccccc2C(=O)N(Cc2cc(F)cc(C(F)(F)F)c2)[C@H]1c1ccc(CO)cc1 | 1.86 (inactive) | 0.251 | 2.1 (inactive) | -0.314 (inactive) | 0.064 (inactive) | -0.73 (inactive) | 1.74 | 1.2 (inactive) | 0.609 (inactive) | 0.676
15 | NC(=O)NCC#Cc1ccc2c(c1)[C@]1(C(=O)N2)[C@H](c2ccccc2OCCO)N2[C@H](c3ccccc3)[C@H](c3ccccc3)OC(=O)[C@H]2[C@@H]1C(=O)N1CCN(c2ncccn2)CC1 | 2.11 (inactive) | 0.445 | 3.42 (inactive) | 0.449 (inactive) | 0.229 (inactive) | -1.44 (inactive) | 2.08 | 1.09 (inactive) | 0.958 (inactive) | -0.596
16 | CCCC=C(CCC)[C@@H](NS(=O)(=O)c1ccc(-c2ccccc2)cc1)c1ccc(C(=O)OC)cc1 | -2.25 (inactive) | -0.202 | 0.757 (inactive) | -0.515 (inactive) | 0.248 (inactive) | -1.71 (inactive) | 2.45 | -4.5 (inactive) | -4.82 (inactive) | -2.09
17 | NC(=O)NCC#Cc1ccc2c(c1)[C@]1(C(=O)N2)[C@H](C(=O)N2CCCCCCC2)[C@H]2C(=O)O[C@H](c3ccccc3)[C@H](c3ccccc3)N2[C@@H]1c1ccccc1OCCO | 1.43 (inactive) | 2.79 | 0.833 (inactive) | 0.483 (inactive) | 1.8 (inactive) | 0.148 (inactive) | 0.421 | 2 (inactive) | 1.36 (inactive) | 0.881
18 | CC(C)[Si]1(C(C)C)O[C@@H](c2ccccc2)c2cc(C3CC3)nc(-c3ccc(Oc4ccccc4)cc3)c21 | 2.17 (inactive) | -0.0011 | 0.835 (inactive) | -0.0994 (inactive) | 1.08 (inactive) | -0.812 (inactive) | -0.164 | 1.06 (inactive) | 0.86 (inactive) | 0.456
